We go through 32 compounds from the supplement of paper PMC13380429.

In assay [1] the test system is Vero E6 infected with SARS-CoV-2. The experiment in a line: morphology score (similarity to uninfected cells); higher = more like uninfected cells. The following applies: 24 h.
Assay [2] shares this test system. The experiment in a line: SARS-CoV-2 infection rate relative to infected DMSO; higher = more infection, active = 60 or less. As to conditions: 24 h.

Counter-ions that a name gives are not always drawn.

On to `CC(=O)[C@H]1CC[C@H]2[C@@H]3CCC4=CC(=O)CC[C@]4(C)[C@H]3CC[C@]12C` [progesterone] (10 µM), for which the morphology score in assay [1] came to 0.206. Moreover, the SARS-CoV-2 infection rate in assay [2] was 96% (inactive).

In assay [1], `CCNC(=O)[C@H]1O[C@@H](n2cnc3c(N)ncnc32)[C@H](O)[C@@H]1O` (10 µM) came in with a morphology score of 0.184. Moreover, in assay [2], the SARS-CoV-2 infection rate is 92% (inactive).

Compound `CN1CCN(c2cc(-c3ccccc3)nc(N)n2)CC1` (10 µM) returned a morphology score in assay [1] of 0.206. Moreover, the SARS-CoV-2 infection rate in assay [2] was 94.5% (inactive).

Take `Cc1cc(C(C)(C)C)cc(C)c1CC1=NCCN1` [xylometazoline] (10 µM): the morphology score in assay [1] is -0.0246. For the same compound, the SARS-CoV-2 infection rate in assay [2] was 106% (inactive).

The compound `CCCCCCCCCCCCCCCC=O` [1-hexadecanal] (10 µM) came in with a morphology score in assay [1] of 0.185. Moreover, in assay [2], the SARS-CoV-2 infection rate is 100% (inactive).

As for `N#Cc1cc(CN2CCC(Nc3ncnc4sc(Cl)cc34)CC2)ccc1F` (10 µM), in assay [1], the morphology score was -0.299. The SARS-CoV-2 infection rate in assay [2] was 116% (inactive).

Consider `FC(F)OC(F)(F)C(F)Cl` (centres undefined) [enflurane] (10 µM), for which the morphology score in assay [1] came out at 0.188. Besides, in assay [2], the SARS-CoV-2 infection rate is 98.5% (inactive).

For the compound `c1ccc(Oc2cccnc2)cc1` (10 µM), in assay [1], the morphology score is 0.0741. The SARS-CoV-2 infection rate in assay [2] was 103% (inactive).

For `CN1Cc2c(N)cccc2C(c2ccccc2)C1` (centres undefined) [nomifensine] (10 µM), in assay [1], the morphology score was -0.106. In assay [2], the SARS-CoV-2 infection rate is 109% (inactive).

Turning to `CC1(C)S[C@@H]2[C@H](NC(=O)Cc3ccccc3)C(=O)N2[C@H]1C(=O)O` [benzylpenicillin] (10 µM), the morphology score in assay [1] was -0.0812. Besides, in assay [2], the SARS-CoV-2 infection rate was 114% (inactive).

For the compound `Nc1nc2[nH]cnc2c(=S)[nH]1` [thioguanine] (0.833333 µM), the morphology score in assay [1] is 0.218. In addition, the SARS-CoV-2 infection rate in assay [2] is 98.5% (inactive).

Regarding `Oc1ccc2c3c1O[C@H]1c4oc5ccccc5c4C[C@@]4(O)[C@@H](C2)N(CC2CC2)CC[C@]314` [naltriben] (10 µM), in assay [1], the morphology score is -0.128. Further, in assay [2], the SARS-CoV-2 infection rate was 106% (inactive).

The compound `COc1cccc(C(=O)CCN[C@@H](C)[C@H](O)c2ccccc2)c1` [oxyfedrine] (10 µM) registered a morphology score in assay [1] of 0.217. Besides, the SARS-CoV-2 infection rate in assay [2] is 102% (inactive).

In assay [1], `C[C@H](CCC(=O)O)[C@H]1CC[C@H]2[C@@H]3CC[C@@H]4C[C@H](O)CC[C@]4(C)[C@H]3C[C@H](O)[C@]12C` [deoxycholic-acid] (10 µM) came in with a morphology score of 0.0921. The SARS-CoV-2 infection rate in assay [2] was 104% (inactive).

In the case of `CN1CCC(=C2c3ccccc3CC(=O)c3sccc32)CC1` [ketotifen] (10 µM), the morphology score in assay [1] turned out to be 0.144. The SARS-CoV-2 infection rate in assay [2] was 101% (inactive).

`Nc1nc(=O)n([C@H]2C[C@H](O)[C@@H](CO)O2)cc1Cl` [cytochlor] (10 µM) showed a morphology score in assay [1] of 0.156. For the same compound, the SARS-CoV-2 infection rate in assay [2] was 102% (inactive).

Take `C[C@]12CCC(=O)C=C1CC[C@@H]1[C@@H]2[C@@H](O)C[C@@]2(C)[C@H]1CC[C@]2(O)C(=O)COC(=O)CCC(=O)O` [hydrocortisone-hemisuccinate] (10 µM): the morphology score in assay [1] is -0.338. The SARS-CoV-2 infection rate in assay [2] was 116% (inactive).

Regarding `O=C(Nc1cc(C(F)(F)F)ccc1O)Nc1cc(C(F)(F)F)ccc1O` (10 µM), in assay [1], the morphology score came out at 0.119. Further, in assay [2], the SARS-CoV-2 infection rate is 104% (inactive).

As for `O=C(/C=C/c1cccnc1)NCCCCC1CCN(C(=O)c2ccccc2)CC1` (0.833333 µM), the morphology score in assay [1] is -0.0966. Besides, the SARS-CoV-2 infection rate in assay [2] is 94% (inactive).

Take `Oc1cc(CNC(=S)/C=C/c2cc(O)c(O)c(Br)c2)cc(O)c1O` (0.833333 µM): the morphology score in assay [1] is 0.194. Moreover, in assay [2], the SARS-CoV-2 infection rate was 104% (inactive).

The compound `CN(C)C(=O)COC(=O)Cc1ccc(OC(=O)c2ccc(NC(=N)N)cc2)cc1` [Camostat mesylate] (10 µM) returned a morphology score in assay [1] of 0.0371. The SARS-CoV-2 infection rate in assay [2] is 104% (inactive).

Regarding `O=C(NC(O)C(Cl)(Cl)Cl)NC(O)C(Cl)(Cl)Cl` (centres undefined) [dicloralurea] (10 µM), the morphology score in assay [1] was determined as 0.108. Besides, the SARS-CoV-2 infection rate in assay [2] was 106% (inactive).

Compound `O=C(O)C(Cc1ccccc1[N+](=O)[O-])=NNc1nc(-c2ccc(Cl)c(Cl)c2)cs1` (10 µM) returned a morphology score in assay [1] of 0.23. The SARS-CoV-2 infection rate in assay [2] was 102% (inactive).

Regarding `Cc1cc([N+](=O)[O-])ccc1NS(=O)(=O)c1cc(Cl)ccc1Cl` (0.833333 µM), the morphology score in assay [1] is 0.153. For the same compound, the SARS-CoV-2 infection rate in assay [2] was 101% (inactive).

In turn, `CN1C(=O)CN=C(c2ccccc2)c2cc(Cl)ccc21` [diazepam] (10 µM) returned a morphology score in assay [1] of 0.0883. For the same compound, the SARS-CoV-2 infection rate in assay [2] is 108% (inactive).

In the case of `O=C(O)CC/C=C\C[C@@H]1CO[C@H](c2ccccc2Cl)O[C@@H]1c1ccccc1O` (racemic) (10 µM), in assay [1], the morphology score is -0.000999. Further, in assay [2], the SARS-CoV-2 infection rate is 106% (inactive).

In assay [1], `CC(=O)CC(=O)O` [lithium-acetoacetate] (10 µM) yielded a morphology score of 0.0997. In addition, the SARS-CoV-2 infection rate in assay [2] was 102% (inactive).

Take `CC(=O)SCCC(=O)N1[C@H](C)CCC[C@@H]1C(=O)O` [methiopril] (10 µM): in assay [1], the morphology score came out at 0.0927. Further, in assay [2], the SARS-CoV-2 infection rate is 102% (inactive).

For `Cn1cnc2c1c(=O)[nH]c(=O)n2C` [theobromine] (10 µM), the morphology score in assay [1] was 0.00515. Further, in assay [2], the SARS-CoV-2 infection rate was 108% (inactive).

In the case of `CNCCn1c(=O)c2cc(OC)c(OC)cc2c2cnc3cc4c(cc3c21)OCO4` (10 µM), the morphology score in assay [1] is -0.381. Moreover, the SARS-CoV-2 infection rate in assay [2] is 118% (inactive).

With `Cn1cnc2c(NCc3ccccc3)nc(NCCO)nc21` [olomoucine] (10 µM), in assay [1], the morphology score was 0.0162. The SARS-CoV-2 infection rate in assay [2] was 98.5% (inactive).

Regarding `CC(C)=CCC/C(C)=C/CNCCNC1C2CC3CC(C2)CC1C3` (centres undefined) (10 µM), the morphology score in assay [1] amounted to 0.122. Also, the SARS-CoV-2 infection rate in assay [2] is 94.5% (inactive).
